NIH3T3 tox: Cytotoxic Profiling in NIH 3T3 Cell Line of Diverse Libraries Using Quantitative High-Throughput Screening; NIH 3T3 viability, CellTiter-Glo ATP luminescence, 48-72 h; Potency, µM (top dose mostly 96.7 µM), usual class: inhibitors; hit rate 4.3% among 94,000; further: nearly all actives have a fitted effect of over 55% in size
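ATP-dependent luminescence (CellTiter-Glo) served as the viability signal for NIH 3T3 cells treated with compound for 48 or 72 hr at 37 °C.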
HEK cytotox: Cytotoxic Profiling in HEK 293 Cell Line of Diverse Libraries Using Quantitative High-Throughput Screening. HEK 293 viability, ATP luminescence (CellTiter-Glo), 48-72 h. hit rate 6.6% among 94,000. AID 1345083, 2018. Potency, µM (series often up to 115 µM), actives largely listed as inhibitors; further: nearly all actives have a fitted effect of over 60% in size
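HEK 293 cells at 250 cells/well were exposed to compounds by pintool transfer for 48 or 72 hr at 37 degree Celsius, 5% CO2. Viability was read as ATP-coupled luminescence with CellTiter-Glo after 10 min at room temperature.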
NPR1 antag: Natriuretic polypeptide receptor (hNpr1) antagonism - Primary qHTS; hit rate 1.6% among 76,000; HEK293 hNpr1 GloSensor cGMP, ANP-stimulated luminescence; Atrial natriuretic peptide receptor 1 (Homo sapiens), P16066; Potency, µM (doses to about 46.3 µM), actives largely listed as inhibitors; calls by dose curve; further: nearly all actives have a fitted effect of over 60% in size
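Compound pre-incubated 30 min at room temperature on GloSensor-loaded HEK293 cells stably carrying hNpr1 and the pGS-40F cGMP biosensor. Stimulation uses hNppA at 0.1 nM final; luminescence is taken at baseline and 20 min post-agonist.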
SNCA viab count: GF-AFC viability counterscreen for inhibitors of alpha-synuclein gene (SNCA) expression; HEK-293-SNCA-luc viability, GF-AFC fluorescence, 24 h; AID 1671193, 2021; Potency, µM (highest dose often 57.1 µM), actives largely listed as cytotoxic; hit rate 0.12% among 150,000; further: nearly all actives have a fitted effect of over 30% in size
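HEK-293-SNCA-luc cells (1500/well) plated 24 h, then exposed 24 h to a dilution series; GF-AFC added 30 min at 37C, fluorescence 405/540 nm; normalised to medium-only and DMSO wells, Hill fit.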
Luciferase inh: Firefly luciferase inhibition profiling of diverse chemical library using quantitative high-throughput screening | hit rate 2.5% among 76,000 | Potency, µM (series often up to 115 µM), usual class: inhibitors | purified P. pyralis luciferase, luminescence, biochemical | Luciferin 4-monooxygenase (Photinus pyralis), P08659; further: nearly all actives have a fitted effect of over 65% in size
Target sequence (P08659 whole entry, looked up): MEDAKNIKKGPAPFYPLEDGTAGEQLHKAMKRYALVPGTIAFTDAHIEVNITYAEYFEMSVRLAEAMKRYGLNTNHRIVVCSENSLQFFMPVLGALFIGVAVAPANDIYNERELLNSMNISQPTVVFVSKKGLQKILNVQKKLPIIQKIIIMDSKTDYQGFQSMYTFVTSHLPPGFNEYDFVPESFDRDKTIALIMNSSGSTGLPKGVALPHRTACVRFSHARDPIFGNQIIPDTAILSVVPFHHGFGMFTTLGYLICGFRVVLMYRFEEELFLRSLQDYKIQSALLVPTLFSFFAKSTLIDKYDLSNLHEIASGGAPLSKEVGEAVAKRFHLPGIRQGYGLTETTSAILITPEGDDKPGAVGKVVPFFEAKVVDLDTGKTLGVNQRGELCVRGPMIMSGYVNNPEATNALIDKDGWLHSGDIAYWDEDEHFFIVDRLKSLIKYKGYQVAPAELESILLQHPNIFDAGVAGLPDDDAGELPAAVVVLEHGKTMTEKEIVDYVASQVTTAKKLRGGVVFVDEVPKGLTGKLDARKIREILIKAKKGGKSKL
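Cell-free enzyme assay, 10nM P. pyralis luciferase, luciferin and ATP each at 10uM. Inhibition profiled over a 6-point titration, read as luminescence.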
SNCA expr inhib: Primary qHTS assay for inhibitors of alpha-synuclein gene (SNCA) expression | HEK-293 SNCA-luciferase knock-in, luminescence, 24 h | Potency, µM (top dose mostly 57.2 µM), most hits filed as inhibitors | hit rate 0.17% among 140,000; further: nearly all actives have a fitted effect of over 45% in size
Numbers stand for hits; - = inactive; ? = inconclusive; . = not tested or not shown; [ ] = remark or other dose. Most compounds without a hit are left out; they make up all but 7.4% or so of the library. Unless noted, the call rests on the fitted dose curve; in most records, active means well fitted curve in the direction sought with a large enough effect; inconclusive means small, poorly fitted or top-dose-only effect, or another doubt; inactive means no such curve, though single readings can be large; an effect the other way counts as inactive or inconclusive.

SMILES	NIH3T3 tox	HEK cytotox	NPR1 antag	SNCA viab count	Luciferase inh	SNCA expr inhib
O=C1C(c2c(O)[nH]c3ccccc23)=Nc2ccccc21	.	.	.	-	.	-
O=C(Nc1ccccc1Cl)N1CCCC2(C1)Nc1cccnc1NC2=NC1CCCC1 (stereo not given)	44.7µM	?	-	?	-	-
COc1ccccc1CCC(=O)N1CCC(Cc2nc(-c3ccccc3)no2)CC1	?	?	?	-	-	?
CN1CCN(c2cc(=O)c3ccnc(N4CCN(c5ccccn5)CC4)c3o2)CC1	?	-	-	-	-	-
O=C(Cc1c[nH]c2ncc(-c3cccnc3)cc12)NCc1ccccc1	35.5µM	89.1µM	?	-	-	-
CCOC(=O)c1cccc(NC(=O)CCn2ccn3nc4c(c3c2=O)CCCC4)c1	?	?	-	-	-	-
Cc1ccc(NC(=O)c2cc(-c3ccc[nH]3)n[nH]2)cc1C	-	-	-	-	7.94µM	-
COc1ccc(CCNC(=O)c2cnc3cc(C)nn3c2)cc1	-	-	.	-	.	-
CC(C)(CC1Cc2ccccc2C1)NC(=O)C1CC2(CCNCC2)CN1 (stereo not given)	32µM	25µM	-	-	-	-
O=C(C1CCCN(c2nc(-c3ccccc3)nc3c2CCC3)C1)N1CCNCC1 (stereo not given)	?	?	-	-	-	-
COc1ccc(C2(C(=O)N3CCC4(CC3)CC(N(C(C)=O)C3CC3)CCO4)CC2)cc1 (stereo not given)	-	-	-	-	-	-
COc1ccc(-c2cc(N3CCC(NC(=O)c4cccc(C#N)c4)C3)n[nH]2)cc1 (stereo not given)	?	35.5µM	-	-	-	-
CC(C)CCNC[C@H]1O[C@H](Cc2cc(CN3CCCCC3)on2)CC[C@@H]1O	?	?	-	?	-	-
CCc1nc2c(c(-c3ccc(O)cc3)n1)CCN(Cc1ccccc1C(F)(F)F)CC2	39.8µM	?	-	-	-	-
O=C(c1ccc(F)cc1)N1CCn2c(nn(-c3ccc(F)cc3)c2=O)C1	-	-	-	-	-	-
COc1ccc(Cn2c(=O)c(C(=O)NCCc3ccc(Cl)cc3)nc3cccnc32)cc1	-	-	.	-	.	-
Cc1ccc(NC(=O)c2cc3n(n2)CC(c2ccc4c(c2)OCO4)OC3)c(Cl)c1 (stereo not given)	-	-	-	-	-	-
CCNC(=O)N1CCC(OC)c2ccccc2N(C)C(=O)C1 (stereo not given)	?	-	.	.	.	.
COCCCNC(=O)c1cn2cc(-c3cccc(OC)c3)sc2n1	?	79µM	.	-	.	-
O=C(NCCC1CCCCC1)c1ccc2nccn2c1	?	50µM	-	-	?	-
CC(C)c1noc(CC2CCN(C(=O)c3cc4ccccc4[nH]3)CC2)n1	?	?	?	-	?	-
CC1OC2OC3C(OCC(O)C3O)OC(=O)C34CCC(C)(C)CC3C3=CCC5C6(C)CC(O)C(OC7OC(CO)C(O)C(O)C7OC7OCC(OC(=O)CC(C)(O)CC(=O)OC1C(OC1OCC(O)C(O)C1O)C2O)C(O)C7O)C(C)(CO)C6CCC5(C)C3(C)CC4O (stereo not given)	.	.	.	5.2µM	.	.
COc1ncccc1N1CC2(COCC(=O)N(Cc3cccc(OC(F)(F)F)c3)C2)C1	-	?	-	-	-	-
CC1CCN(c2ncncc2-c2nc(-c3ccccc3)no2)CC1	?	79µM	-	-	?	-
COc1cccc(-c2ccc3ncn(-c4ccc(F)cc4F)c(=O)c3n2)c1	50µM	?	-	-	?	-
SMILES	NIH3T3 tox	HEK cytotox	NPR1 antag	SNCA viab count	Luciferase inh	SNCA expr inhib
CCNc1cc(N2CCC(CCC(=O)Nc3cccc(OC)c3)CC2)ncn1	-	?	?	-	?	7.9µM
CC(C)c1nc2c(c(-c3ccc(O)cc3)n1)CCN(Cc1cccnc1)CC2	-	-	-	-	-	-
O=C(Nc1cccc(-c2ccc(N3CCOCC3)nn2)c1)Nc1ccccc1C(F)(F)F	?	?	-	-	2.2µM	?
O=c1n(-c2ccc(Cl)cc2)nc2n1CCN(Cc1ccccc1)C2	8.91µM	?	.	?	.	-
COc1ccc(C(=O)NC2CCCN(Cc3ccc(-c4cccc(OC)c4)cc3)C2)cc1 (stereo not given)	-	35µM	.	-	.	-
COc1cccc(C(=O)N2CCN(c3nccc(Nc4ccccc4Cl)n3)CC2)c1	?	35µM	.	-	.	-
CCOC(=O)[C@@H]1CN(C(=O)C2CC2)[C@H]2c3cccc(C)c3O[C@@H]12	?	-	.	.	.	.
Cc1ccc(OCCC2CCN(C(=O)CCn3nc(C)cc3C)C2)cc1 (stereo not given)	?	50µM	?	-	-	-
COc1ccc(CC(=O)N2CCN(c3nccc(Nc4ccccc4Cl)n3)CC2)cc1	40µM	?	.	-	.	-
CC(C)C[C@@H]1N[C@H](C(=O)N2CCN(c3ncccn3)CC2)Cc2c[nH]c3cccc1c23	?	79µM	-	-	-	-
Cn1ncc2c(C(=O)Nc3ccccc3F)cc(-c3ccccc3C(F)(F)F)nc21	-	-	.	.	.	.
CC(=O)Nc1ccc(NC(=O)Cn2ccn3nc4c(c3c2=O)CCCCC4)cc1	?	35µM	-	-	-	?
CCc1ccc(NC(=O)Cn2c(-c3ccccc3)nc(C)c(CCO)c2=O)cc1	40µM	40µM	-	?	-	?
COc1ccc(-c2nc(C)nc3c2CN(C(=O)Nc2ccc(Cl)cc2)CC3)cc1	?	?	.	-	.	-
Cc1c(F)cccc1NC(=O)Nc1cccc(-c2ccc(N3CCOCC3)nn2)c1	-	-	?	-	0.63µM	-
NC(=O)CSc1nc2ccc(NC(=O)COc3ccccc3)cc2s1	.	.	.	-	.	-
COCCN1CC(C(=O)N2CCN(c3ncccc3C#N)CC2)CCC1=O (stereo not given)	-	-	-	-	-	-
